Measured values: PubChem BioAssay
Active and inactive are the calls of the source. Unless noted, the rule behind the calls is not given here.

Columns and labels:
[1] = test system: Wnt5a (protein binding on small-molecule microarray); assay: small molecules binding Wnt5a protein – biophysical, small-molecule microarray, 635/667 nm fluorescence, primary screen (AID 1142); details: 635 nm fluorescence, higher = more signal;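 note: fluorescence read at 667 nm with signal to noise per printed feature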
[2] = ATP-based viability of Huh7 replicon cells – cell-based, CellTiter-Glo luminescence, basal, 48 h, cytotoxicity control for HCV replication inhibitor project, primary screen (AID 1143); details: higher = more signal, called active from +8 up or from −8 down;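 note: Huh7 hepatoma cells carrying a hepatitis C replication reporter with no stimulus; test concentration not given here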
[3] = Pseudomonas biofilm growth suppression – PAO1 strain, BacTiter-Glo luminescence, LB-PBS, primary screen (AID 1144); details: P. aeruginosa PAO1 biofilm, 12 h, higher = more signal
[4] = basal CRE-LacZ reporter activity in PC12 – cell-based, unstimulated, primary screen (AID 1145); details: no forskolin, luminescence, 4.5 h, higher = more signal, called active from +8 up or from −8 down
[5] = forskolin-driven CRE-LacZ activity in PC12 – cell-based, CRE-LacZ reporter, forskolin-stimulated, primary screen (AID 1146); details: luminescence, 4.5 h, higher = more signal, called active from +8 up or from −8 down;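 note: PC12 cells with 6xCRE LacZ reporter stimulated by forskolin 10 µM; beta-galactosidase reporter signal reflecting CREB driven transcription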
[6] = target: Streptavidin (Streptomyces avidinii) (UniProt P22629); assay: compounds binding control protein streptavidin – biophysical, small-molecule microarray, 635/667 nm fluorescence, artefact control for SMM compound annotation, primary screen (AID 1147); details: higher = more signal;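 note: signal reflects streptavidin binding to arrayed compounds as a control protein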
[7] = probe aInhba binding on compound microarray – biochemical, small-molecule microarray, 635/667 nm fluorescence, primary screen (AID 1148); details: higher = more signal;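 note: score merges 667nm spot fluorescence with signal-to-noise for antibody binding to printed compounds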
[8] = target: Torsin-1A (Homo sapiens) (UniProt O14656); assay: TOR1A wild-type binding on microarray – cell lysate, small-molecule microarray, lysate, 635/667 nm, primary screen (AID 1149); details: COS7 hTOR1A-WT lysate, 635 nm fluorescence, higher = more signal
[9] = target: Torsin-1A (Homo sapiens) (UniProt O14656); assay: torsin A mutant lysate binding on microarrays – cell lysate, small-molecule microarray, COS7 lysate, 635/667 nm fluorescence, primary screen (AID 1150); details: COS7 hTOR1A mutant lysate, 635 nm fluorescence, higher = more signal;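 note: score pools 667 nm emission and signal to noise measuring lysate protein binding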
[10] = test system: Sonic hedgehog protein (Shh); assay: Sonic hedgehog microarray binding compounds – biochemical, small-molecule microarray, 635/667 nm fluorescence, primary screen (AID 1151); details: 635 nm fluorescence, higher = more signal;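 note: Shh protein binding to compounds spotted on small-molecule microarray slides; score combines spot fluorescence intensity with signal-to-noise across triplicate slides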

Streptavidin (Streptomyces avidinii), sequence (P22629 whole entry, looked up): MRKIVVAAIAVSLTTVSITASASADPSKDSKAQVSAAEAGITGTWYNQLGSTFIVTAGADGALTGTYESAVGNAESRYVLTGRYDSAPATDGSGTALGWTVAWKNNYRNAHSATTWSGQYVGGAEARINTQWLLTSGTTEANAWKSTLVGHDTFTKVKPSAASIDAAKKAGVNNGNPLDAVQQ
Torsin-1A (Homo sapiens), sequence (O14656 whole entry, looked up): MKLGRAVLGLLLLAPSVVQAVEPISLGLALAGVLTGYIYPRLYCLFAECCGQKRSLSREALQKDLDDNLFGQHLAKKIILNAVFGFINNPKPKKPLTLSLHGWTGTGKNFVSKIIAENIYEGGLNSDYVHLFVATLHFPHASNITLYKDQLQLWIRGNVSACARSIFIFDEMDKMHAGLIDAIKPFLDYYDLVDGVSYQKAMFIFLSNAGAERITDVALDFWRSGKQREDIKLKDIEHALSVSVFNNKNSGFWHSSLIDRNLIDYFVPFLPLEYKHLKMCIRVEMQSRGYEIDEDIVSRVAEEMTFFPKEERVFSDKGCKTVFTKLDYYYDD

Structure (SMILES) | composite z-score [1] | z-score [2] | z-score [3] | z-score [4] | z-score [5] | composite z-score [6] | composite z-score [7] | composite z-score [8] | composite z-score [9] | composite z-score [10]
CC(C)c1ccc(NN2C(C(O)c3ccc(F)cc3)C=CC3C(=O)N(c4ccccc4)C(=O)C32)cc1 (stereo not given) | 0.306 | -0.953 (inactive) | -1.63 (inactive) | 0.812 (inactive) | 0.3 (inactive) | 1.7 | 0.324 | -0.448 | 0.0626 | -0.0155
O[C@@H](Cc1ccccc1)[C@@H](/C=C/C1CC1)N(CC#Cc1ccccc1)Cc1ccccc1Br | -1.03 | -1.72 (inactive) | 0.357 (inactive) | 2.41 (inactive) | 0.21 (inactive) | -0.5 | -0.183 | -0.802 | -0.744 | -1.5
COCCCNC(=O)[C@@H]1c2ccccc2C(=O)N(C(C)C)[C@H]1c1ccc(CO)cc1 | 0.389 | -0.293 (inactive) | 0.701 (inactive) | -0.179 (inactive) | 0.312 (inactive) | -0.337 | -0.045 | -0.17 | 0.0072 | 0.499
C=CCC(OC(C)=O)[C@@H]1[C@@H](N(Cc2cccc3ccccc23)C(=O)Cc2ccc(F)cc2)c2cc(OCCCO)ccc2N1C(=O)c1ccc2ccccc2c1 (stereo not given in full) | 0.107 | -0.156 (inactive) | -1.04 (inactive) | -0.724 (inactive) | 1.06 (inactive) | 0.0722 | -0.0774 | -0.035 | -0.183 | 0.508
C#CCN(Cc1ccccc1Br)[C@H](/C=C/c1ccccc1)[C@@H](O)Cc1ccccc1 | -0.356 | -2.2 (inactive) | -0.109 (inactive) | 2.49 (inactive) | -0.697 (inactive) | -0.385 | -0.179 | -0.622 | 0.543 | -0.866
COCCOC(=O)N1C(=O)[C@@]2(c3cc(C#CC4(O)CCCCCC4)ccc31)[C@H](C(=O)Nc1nc3ccccc3s1)[C@H]1C(=O)O[C@H](c3ccccc3)[C@H](c3ccccc3)N1[C@@H]2c1ccc(O)cc1 | 0.62 | -0.804 (inactive) | -0.374 (inactive) | 0.245 (inactive) | 7.33 (inactive) | 0.857 | 0.117 | 0.878 | 0.753 | 1.52
COc1ccc([Si](C)(C)[C@@H]2[C@@H](CCO)O[C@]3(C(=O)N(Cc4ccccc4)c4ccc(N5CCOC5=O)cc43)[C@H]2C)cc1 | 0.0035 | -5.88 (inactive) | -1.37 (inactive) | 3.23 (inactive) | -0.205 (inactive) | 0.242 | -0.016 | 0.151 | 0.817 | 1.39
COc1ccc(CCNC(=O)[C@@]2(c3ccc([N+](=O)[O-])cc3)CC(=O)N(C3CCCCC3)[C@@H]2c2ccc(CO)cc2)cc1 | 0.199 | -1.48 (inactive) | 0.733 (inactive) | -0.125 (inactive) | -1.11 (inactive) | 0.0841 | 0.249 | 0.358 | 0.56 | 0.137
O=c1cccc(-c2ccc([N+](=O)[O-])cc2)o1 | 0.105 | -1.88 (inactive) | -0.982 (inactive) | -0.882 (inactive) | 0.61 (inactive) | 0.315 | 0.165 | -0.0842 | 0.376 | 2.19
COC(=O)[C@@]1(Cc2ccc(F)cc2)[C@H]2c3cc(C(=O)N4CCCC4)n(Cc4ccc(C)c(F)c4F)c3C[C@H]2CN1C(=O)c1ccccc1 | -0.175 | -0.944 (inactive) | -0.298 (inactive) | 1.15 (inactive) | -0.177 (inactive) | -0.286 | 0.12 | -0.259 | -0.407 | -0.472
CC1=C2[C@@H](CCc3ccccc3)OB(O)C[C@@H]2[C@@H]2C(=O)N(Cc3ccccc3)C(=O)[C@@H]2C1 | 0.0023 | -0.23 (inactive) | 0.615 (inactive) | 0.39 (inactive) | -0.138 (inactive) | -0.189 | -0.285 | 0.572 | 0.333 | 0.792
CCC#CCN(Cc1ccccc1Br)[C@H](/C=C/C1CC1)[C@@H](O)Cc1ccccc1 | -0.679 | -2.43 (inactive) | -1.23 (inactive) | 2.67 (inactive) | -0.835 (inactive) | -0.529 | -0.154 | -0.806 | 0.0257 | -0.643
[N-]=[N+]=Nc1ccccc1C[C@]1(C(=O)NCCN2CCOCC2)COC(c2ccc(OCCCO)cc2)=N1 | 0.898 | -1.06 (inactive) | 0.783 (inactive) | 0.754 (inactive) | 1.45 (inactive) | 1.25 | 0.0497 | 0.707 | 1.75 | 0.0324
COCC(=C=CC[C@H](O)c1ccc(OCCO)cc1)CCO | 0.0048 | 0.287 (inactive) | 0.163 (inactive) | 2.44 (inactive) | -0.419 (inactive) | -0.407 | 0.138 | 1.91 | 0.911 | 1.96
